Screening results (PubChem BioAssay)
MITF primary: MITF inhibitors, primary screen, biochemical, AlphaScreen, human. Microphthalmia-associated transcription factor (Homo sapiens), O75030. AlphaScreen MITF homodimerization, bead proximity signal. inhibition, % at 2.6 µM. 0.91% of 650,000 active. AID 1259374, 2018; in the data active means inhibition above about 50%;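 further: 0% = vehicle wells with protein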
Target sequence (O75030 whole entry, looked up): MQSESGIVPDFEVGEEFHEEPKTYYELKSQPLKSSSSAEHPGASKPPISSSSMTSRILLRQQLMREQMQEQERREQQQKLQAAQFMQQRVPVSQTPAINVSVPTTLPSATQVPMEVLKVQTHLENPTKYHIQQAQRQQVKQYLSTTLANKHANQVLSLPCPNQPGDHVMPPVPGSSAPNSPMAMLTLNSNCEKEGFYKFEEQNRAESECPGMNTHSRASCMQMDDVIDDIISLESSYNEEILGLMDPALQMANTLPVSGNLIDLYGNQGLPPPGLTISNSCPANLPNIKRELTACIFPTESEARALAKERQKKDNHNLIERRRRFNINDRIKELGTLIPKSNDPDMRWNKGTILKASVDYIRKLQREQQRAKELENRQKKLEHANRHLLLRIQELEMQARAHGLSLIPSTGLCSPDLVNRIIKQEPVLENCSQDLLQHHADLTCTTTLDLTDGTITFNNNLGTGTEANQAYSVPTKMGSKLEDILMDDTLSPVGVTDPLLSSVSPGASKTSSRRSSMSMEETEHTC
GPR151 ag: activators of human GPR151, primary screen, cell-based, PathHunter beta-arrestin, luminescence; AID 1508602, 2020; G-protein coupled receptor 151 (Homo sapiens), Q8TDV0; 1% of 650,000 active; activation, % at 11.2 µM; PathHunter beta-arrestin GPR151 cells; in the data active means activation above about 4.9%;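 further: 0% = median of compound wells and 100% = cells with positive control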
FBW7 activator: FBW7 E3 ligase activators, primary screen, biochemical, AlphaScreen, human | F-box/WD repeat-containing protein 7 (Homo sapiens), Q969H0 | AlphaScreen FBW7–phospho-cyclin E peptide binding, activator screen | normalized activity (activation), % at 26.1 µM | 0.13% of 650,000 active | AID 1259310, 2017; in the data active means normalized activity above about 1.9%;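 further: purified mutant Fbw7 with reduced substrate affinity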
TEAD-YAP inh: TEAD-YAP interaction inhibition, primary screen, TEAD-YAP interaction inhibitor project, luminescence, HEK-TIYL cells; inhibition, % at 9.12 µM; 1.4% of 640,000 active; TEAD-Gal4/YAP UAS-luciferase luminescence; in the data active means inhibition above about 32%;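 further: 0% = median of test compound wells and 100% = reference inhibitor wells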
Active calls of the source: *; . = not tested or not shown. Hits are enriched below; roughly 3.5% of the tested compounds scored in any of these assays.

SMILES	MITF primary	GPR151 ag	FBW7 activator	TEAD-YAP inh
CN1CCN(Cc2c(O)ccc3c(=O)c(Oc4ccc(C(C)(C)C)cc4)c(C(F)(F)F)oc23)CC1	3	-1	1	34*
C=CCOc1ccc(C=C2C(=O)N(C)C(=S)N(C)C2=O)cc1OC	67*	0	0	0
Cc1nc(N2CCCC2)c2c3c(sc2n1)CCC3	-9	-1	0	-11
COc1ccc(-c2nc(NCCO)c3ncn(-c4ccsc4)c3n2)cc1	3	1	0	61*
CC(C)Cc1cc(C(=O)Nc2cccc(O)c2)no1	5	-1	0	87*
COc1ccccc1-n1nc(C(=O)Nc2cc(OC)c(OC)c(OC)c2)c2ccccc2c1=O	0	0	0	32*
CC1CCN(c2c(NCc3ccc(C(=O)Nc4cccnc4)cc3)c(=O)c2=O)CC1	4	0	0	4
CC1=CC(=O)C=C(C)C1=NOC(=O)c1ccc(Cl)cc1	73*	0	0	8
CCOc1ccc(OCC(=O)Nc2cccc(C(=O)O)c2)cc1	1	5	0	4
CC(=O)c1cccc(NC(=O)c2oc3ccc4c(c3c2C)C(=O)CC(C)(C)O4)c1	1	0	0	52*
Cc1cc(Nc2ccccc2F)nc2cccc(O)c12	2	2	0	43*
O=c1cc2oc3cc(O)c(O)cc3c(-c3ccccn3)c-2cc1O	86*	-1	-2	5
O=C(C1CC1)N1CCN(c2cccc(Cl)c2)CC1	22	0	0	-1
CCc1ccc([N+]([O-])=Nc2ccc(OC)cc2)cc1	3	-1	0	-66
CNC(=O)c1ccnc(Nc2cc(Nc3ccccc3C(=O)NC)c(C(F)(F)F)cn2)c1	1	-1	0	85*
c1cc(Nc2nc(NC3CC3)c3ncn(-c4ccsc4)c3n2)ncn1	7	0	7.4*	-25
CCOC(=O)N1CCN(S(=O)(=O)c2ccc(F)c(C(=O)Nc3ccc(Cl)c(Cl)c3)c2)CC1	-11	0	0	-1
N#CC(C1=NS(=O)(=O)c2ccccc21)c1nc(C23CC4CC(CC(C4)C2)C3)cs1 (stereo not drawn)	-3	1	0	62*
COCCCNC(=O)C1c2ccccc2C(=O)N(C2CCCCC2)C1c1ccc(OC)cc1 (stereo not drawn)	2	2	0	4
Cc1[nH]n(-c2ccccc2)c(=O)c1C(=O)c1ccc(Cl)cc1	-3	-1	0	61*
COc1ccccc1NC(=O)C1OC2OC(C)(C)OC2C2OC(C)(C)OC12 (stereo not drawn)	-5	-1	0	-3
O=C(N/N=C\c1cc(Br)ccc1O)c1ccccn1	58*	2	-1	-23
CN1C(=O)/C(=C/c2cc(Cl)ccc2O)NC1=S	-7	2	0	62*
Cc1ccc(-c2cccc3cnc(Nc4ccc(-n5cnc(N6CCOCC6)n5)cc4)nc23)cn1	1	0	1	49*
COc1cc2c(cc1NC(=O)c1ccccc1Cl)oc1ccccc12	-14	0	0	-41
SMILES	MITF primary	GPR151 ag	FBW7 activator	TEAD-YAP inh
CCOC(=O)CSC1=C(C#N)C(c2ccco2)CC(=O)N1 (stereo not drawn)	1	0	0	55*
COc1ccc(-c2nc(CCn3c(C)nc4ccccc43)no2)cc1	-8	2	0	38*
OC1CCC(Nc2nccn3c(-c4ccsc4)cnc23)CC1 (stereo not drawn)	13	-1	2.1*	-9
CCCCC[C@H](O)/C=C/[C@H]1C(=O)C[C@H](O)[C@@H]1C/C=C\CCCC(=O)NC(CO)CO	-8	3	.	.
CC[C@H](C)[C@@H]1NC(=O)[C@H]2CN(C(=O)c3ccc(-c4ccccc4)cc3)CCN2C1=O	-10	1	0	2
CC(=O)c1c(C)[nH]c(-c2csc(NC3CCCCC3)n2)c1C	-9	-1	1	-4
O=C(Nc1ccc2oc(-c3ccc(-c4ccccc4)cc3)nc2c1)c1ccco1	3	-1	2.5*	-3
COc1ccc(CC(=O)Nc2cccc(-c3nc4ncccc4o3)c2)cc1OC	1	1	0	71*
COc1cccc(C(=O)Nc2nnc(SC)s2)c1	-3	-10	0	43*
CCOc1ccc(N(C(C)C(=O)Nc2ccccc2Cl)S(C)(=O)=O)cc1 (stereo not drawn)	-12	1	0	0
O=C1ON=C(c2ccccc2)/C1=C/c1c(OCc2ccc(Cl)cc2)ccc2ccccc12	21	0	0	-62
N#CCCn1ncc2c1/C(=C/c1ccccc1)CC2	14	3	0	3
Cc1ccc(-c2cc(C(=O)NN)[nH]n2)c(C)c1	3	-2	0	43*
O=C(c1cccc(Cl)c1)N1CCC(C(=O)N2CCN(c3ccccc3)CC2)CC1	15	-2	0	-3
O=C(NCCSCc1ccco1)c1ccc(I)cc1	-1	0	0	-23
O=c1c(O[C@@H]2O[C@H](CO)[C@@H](O)[C@H](O)[C@H]2O)c(-c2ccc(O)c(O)c2)oc2cc(O)cc(O)c12	61*	1	0	-2
COc1ccc(-c2nc3ncnc(Nc4cc(OC)c(OC)c(OC)c4)c3[nH]2)cc1	4	-3	0	50*
COc1cc2c(cc1OC)C(C(=O)N1CCCC(C)C1)C1c3ccccc3CCN1C2=O (stereo not drawn)	23	-1	1	-2
CCOC(=O)c1c(C)oc2ccc(N(C(C)=O)S(=O)(=O)c3ccc(Cl)c([N+](=O)[O-])c3)cc12	0	2	0	-9
CCOC(=O)C1CCN(Cc2cc(Cl)c3cccnc3c2O)CC1	43	-1	0	72*
c1ccc(-c2cc3ccccc3[nH]2)nc1	17	-3	0	-38
COc1ccc(NC(=O)c2sc3ncn(CC(=O)Nc4ccccc4OC)c(=O)c3c2C)c(OC)c1	8	0	0	6
c1ccc(CCNc2nccn3c(-c4ccoc4)cnc23)nc1	-23	-3	0	31
Cc1ccc(/C=N/NC(=O)CNC(=O)c2ccccc2Br)cc1	-13	2	0	47*
COc1cccc(Nc2nc(N3CCN(CCO)CC3)nc3c2cnn3C)c1	10	2	0	41*
O=C(NC1CC1)c1ccc(-c2nc(Nc3ccc(Oc4ccccc4)cc3)c3ncn(-c4ccsc4)c3n2)cc1	14	1	0	-2
